Assay results reported in the supplement of paper PMC6555819.

Key:
Assay in all cases: PBM binding z-score (relative to random genomic background probes); higher = stronger binding; sequences stand for … in GC…GCGATTGACAGCGTAGAATGAAGG
[1] = system: FXR:RXRa (NR concentration 270 nM, RXRa partner concentration 90 nM)
How it was run: (§1)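 Custom Agilent 4×180K protein-binding microarrays carried double-stranded probes, each with a 34-nt variable region. These regions held direct-repeat seeds, single-nucleotide variants, half-site ablations and random human genomic background sequences. Ligand-free nuclear receptor dimers were incubated on the arrays for 1 h, antibodies against each partner (one per run) detected binding, and scanned fluorescence was regression-normalized. Binding z-scores take the random background probes as reference.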

[2] = system: LXRa:RXRa (NR concentration 270 nM, RXRa partner concentration 90 nM)
How it was run: as §1

[3] = system: LXRa homodimer (NR concentration 270 nM)
How it was run: as §1

[4] = system: LXRb:RXRa (NR concentration 270 nM, RXRa partner concentration 90 nM)
How it was run: as §1

[5] = system: LXRb homodimer (NR concentration 270 nM)
How it was run: as §1

[6] = system: PPARa:RXRa (NR concentration 270 nM, RXRa partner concentration 90 nM)
How it was run: as §1

[7] = system: PPARg:RXRa (NR concentration 180 nM, RXRa partner concentration 90 nM)
How it was run: as §1

[8] = system: PPARg:RXRa 270nM:90nM, anti-RXR (NR concentration 270 nM, RXRa partner concentration 90 nM)
How it was run: as §1

[9] = system: PPARg:RXRa 30nM:10nM, anti-RXR (NR concentration 30 nM, RXRa partner concentration 10 nM)
How it was run: as §1

[10] = system: PPARg:RXRa 90nM:30nM, anti-RXR (NR concentration 90 nM, RXRa partner concentration 30 nM)
How it was run: as §1

Row | Sequence | PBM binding z-score [1] | PBM binding z-score [2] | PBM binding z-score [3] | PBM binding z-score [4] | PBM binding z-score [5] | PBM binding z-score [6] | PBM binding z-score [7] | PBM binding z-score [8] | PBM binding z-score [9] | PBM binding z-score [10]
1 | ACAGACAGGTGATGAAGGTAACTCAAGCTATCAT | -0.102 | -0.296 | -0.525 | -0.0355 | -0.354 | 0.0252 | 0.537 | -0.224 | 0.113 | -0.261
2 | CAAACTCGGTCACGAAAGGTCAAAGTCGAATGAC | 6.39 | 7.32 | 7.74 | 6.5 | 2.6 | 5.95 | 6.08 | 5.84 | 2.68 | 5.51
3 | CCTTACGGGTCACTGACAGGTTATAGCTTTTGGA | 4.62 | 4.13 | 0.331 | 3.35 | -0.0774 | 4.88 | 3.89 | 4.21 | 1.73 | 3.06
4 | GATACAGGTTCAGCTAGAGGCCAGAGTATGGAAA | 0.427 | 0.656 | -0.157 | 0.305 | -0.537 | 1.29 | 0.495 | 0.117 | -0.177 | -0.176
5 | CGAACTAGGTCATTGACCGGACAGTGAATAGTAA | 5.26 | 4.95 | 2.4 | 3.37 | 0.0098 | 4.46 | 7.14 | 6.07 | 3.06 | 5.48
6 | CCAGACAGGTGAGAAGGAAACTCAGCCTCGATTA | 0.0152 | -0.159 | 0.111 | -0.146 | -0.36 | 0.0665 | 0.519 | 0.482 | -0.0162 | 0.249
7 | GCTAGCAGGCCATTTGCGTCACTCAATGACGGGC | -0.489 | -0.808 | -0.589 | -1.15 | -0.965 | -0.622 | 0.189 | -0.578 | -0.911 | -0.185
8 | TCATAGAGGTAAATGCTAGGTGAAAGTCCGATCT | 0.371 | 1.08 | -0.125 | 0.395 | -0.74 | 1.24 | 0.339 | 1.7 | 2.66 | 2.06
9 | ATCTCTAGGTAGCCAAGTTCAGTGAATGCCGAAC | -0.0679 | -0.0761 | 0.135 | 0.15 | 0.335 | 0.168 | -0.118 | -0.148 | -0.248 | -0.291
10 | ACTAGTTGGTCAGCTGAGGTCCCACACAATTCGG | 0.639 | -0.375 | -0.16 | -0.219 | 0.179 | -0.1 | 0.275 | -0.102 | -0.52 | -0.3
11 | CCGACTGGGGCAAAGGCTACCATACTCAGTACGA | -0.192 | -0.314 | -0.186 | -0.213 | -1.35 | 2.78 | 6.74 | 6.84 | 5.04 | 6.61
12 | TCAGACAGGTGAACGTAACTCAGGTACGCAGTCG | 0.443 | 0.558 | -0.111 | 0.538 | -0.313 | 1.43 | 1.05 | 2.06 | 3.66 | 2.83
13 | ATCTATAGGTAACCAAGTTCAGTGAATGCCGAAC | 0.275 | 0.814 | 0.873 | 0.556 | 0.386 | 1.01 | 0.856 | 0.848 | 0.142 | 0.641
14 | TCTGCTAAGTCAACGATGGTCAGCTAATCTGCTA | -0.531 | -0.432 | -0.993 | -0.553 | -0.721 | -0.269 | -0.51 | 0.278 | 1.33 | 0.924
15 | TCTTGTAGATCAATAGAGGTTAGGAAAGTGCGCT | 1.24 | 1.49 | 0.276 | 0.914 | 0.11 | 1.62 | 0.163 | 2.04 | 3.13 | 2.57
16 | TCTTGTAGATCAAAGGTTAAGAAAGCCGAAGCCT | 1.74 | 1.97 | -0.166 | 2.14 | -0.146 | 4.65 | 8.31 | 8.09 | 9.09 | 8.69
17 | CCGACTGGGGCATAAGGTTACCACAAGCCAGCCC | 0.502 | 1.28 | -0.388 | 0.812 | -0.551 | 2.07 | 2.44 | 3.27 | 0.735 | 2.92
18 | CCTAGTTGGTCAGGAGTTCACACACCGGATATGA | 1.64 | 2.22 | 1.92 | 1.85 | 0.3 | 2.2 | 1.24 | 1.95 | 0.752 | 1.49
19 | ATATGTAGGTTAGCTGGGGTCATTAAGACTAGGC | 4.6 | 5.39 | 2.55 | 4.58 | 1.38 | 5.13 | 5.69 | 4.89 | 2.49 | 4.2
20 | CAAACTAGGTAACAGAGGTCAAAGTCCGTGCGTA | 5.29 | 6.1 | 7.34 | 5.38 | 1.74 | 5.84 | 6.67 | 6.35 | 3.97 | 5.74
21 | CCTATTAGTTGACCATATGGGCAACCGAAGCTCG | 0.27 | 0.454 | 0.368 | 0.353 | 0.853 | -0.034 | 0.453 | 0.317 | -0.521 | -0.00655
22 | CGATCTAGGTCATCCAGGACAGTGAATACATTGA | 4.46 | 2.5 | 0.582 | 2.09 | 0.272 | 4.82 | 7.36 | 6.3 | 3.7 | 5.8
23 | GTACCAAGGTGAATAGGTCGTTGGTGAGTAGGCG | 0.874 | 0.844 | -0.171 | 0.388 | -0.834 | 2.25 | 1.17 | 1.93 | 0.116 | 1.13
24 | ACTTACTGGTCAACGAGGTTATAGCACGCGTATA | 1.24 | 1.44 | 0.897 | 1.62 | 0.859 | 1.88 | 1.04 | 1.16 | 1.29 | 1.29
